# An excerpt weighted towards active compounds, which were near 4.7% of everything screened.
# ADAM10 inh – inhibits human ADAM10 | recombinant ADAM10, EDANS/DABCYL FRET peptide cleavage, 3 h | inhibition, % at 7 µM | 370,000 compounds, 0.62% hits | AID 720582;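 active means inhibition above a per-campaign cutoff equal to the mean of compounds falling between control-based bounds plus 3 SD, cut at about 20% in these data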
# MPTP inh – permeability transition pore inhibition; isolated mouse mitochondria, Ca2+ swelling absorbance, 30 min; inhibition, % at 10 µM; 360,000 compounds, 1.4% hits;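 active means inhibition of 50% or more, scaled per plate between neutral and stimulator controls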
# DSG3 Ab inh – human desmoglein-3 autoantibody binding inhibition | P32926 | DSG3-coupled beads, scFv-anti-DSG3-GFP binding, flow cytometry; hits give low values | binding (percent of control), % at 10 µM | 310,000 compounds, 0.48% hits | AID 588358;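 active means binding more than 3 SD below its plate's average and above zero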;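 further: hits lower antibody fragment binding to DSG3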
# Target sequence (P32926 whole entry, looked up, the tested form may be a part): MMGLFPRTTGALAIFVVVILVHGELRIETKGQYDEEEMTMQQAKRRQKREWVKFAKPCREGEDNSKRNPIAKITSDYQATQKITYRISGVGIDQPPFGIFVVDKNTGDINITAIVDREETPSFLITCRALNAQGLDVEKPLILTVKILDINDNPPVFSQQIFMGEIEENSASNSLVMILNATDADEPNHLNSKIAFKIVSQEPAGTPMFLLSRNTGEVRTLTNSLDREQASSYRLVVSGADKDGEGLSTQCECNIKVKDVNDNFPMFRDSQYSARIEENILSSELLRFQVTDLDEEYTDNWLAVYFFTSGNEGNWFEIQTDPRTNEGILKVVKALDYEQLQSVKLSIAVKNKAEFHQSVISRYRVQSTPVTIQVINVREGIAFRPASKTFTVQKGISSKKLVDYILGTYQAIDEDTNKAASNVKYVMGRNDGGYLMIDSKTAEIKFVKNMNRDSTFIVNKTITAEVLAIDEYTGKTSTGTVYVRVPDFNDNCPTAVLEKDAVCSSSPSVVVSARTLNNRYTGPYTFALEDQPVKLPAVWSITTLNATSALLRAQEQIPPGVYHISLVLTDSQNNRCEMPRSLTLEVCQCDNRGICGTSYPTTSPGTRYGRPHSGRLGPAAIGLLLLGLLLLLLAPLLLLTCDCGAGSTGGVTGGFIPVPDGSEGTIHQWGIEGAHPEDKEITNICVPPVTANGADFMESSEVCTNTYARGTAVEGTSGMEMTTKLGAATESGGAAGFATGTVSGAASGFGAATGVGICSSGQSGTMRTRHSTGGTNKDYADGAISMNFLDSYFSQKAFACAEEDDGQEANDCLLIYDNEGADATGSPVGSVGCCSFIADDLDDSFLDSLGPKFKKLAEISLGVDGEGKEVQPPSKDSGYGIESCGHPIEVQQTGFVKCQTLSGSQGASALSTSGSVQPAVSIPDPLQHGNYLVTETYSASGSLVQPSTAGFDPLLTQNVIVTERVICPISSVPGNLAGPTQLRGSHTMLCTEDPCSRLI
# rCAG RNA binder – binds r(CAG) RNA repeats | r(CAG) RNA repeat, TO-PRO-1 dye displacement fluorescence | inhibition, % at 3 µM | 370,000 compounds, 1.3% hits | AID 651821;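 active means inhibition above the plate cutoff, the mean of all test compounds on that plate plus 3 SD, cut at about 35% in these data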;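 further: higher means more dye released from RNA so lower well fluorescence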
# ADAM17 inh – inhibits human ADAM17 | P78536 | recombinant ADAM17, EDANS/DABCYL FRET peptide cleavage | inhibition, % at 6.95 µM | 370,000 compounds, 0.83% hits | AID 720648;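 active means inhibition above the mean of compounds lying between control limits plus 3 SD, set per campaign, cut at about 8.5% in these data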
# proKLK7 act – activators of human kallikrein-7 zymogen; P49862; purified proKLK7, EDANS-DABCYL substrate fluorescence; 100% is mature enzyme control, 0% vehicle; activation, % at 7 µM; 370,000 compounds, 0.9% hits; AID 652039;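 active means activation above the mean of all tested compounds plus 3 SD, computed per campaign excluding outliers beyond control limits, cut at about 13% in these data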
# MPTP counter – Rhodamine 123 counter-screen of mitochondrial pore hits | shares compounds with MPTP inh | isolated mitochondria, membrane potential, Rhodamine 123 fluorescence | inhibition, % at 10 µM | 5,000 compounds, 78% hits | AID 624504; in the data active means inhibition above about 22%
# MPTP abs DR – MPTP inhibition, dose response swelling confirmation | shares compounds with MPTP inh | isolated mitochondria swelling, absorbance | IC50, µM | 780 compounds, 58% hits; in the data active means IC50 below about 20 µM
# MPTP counter DR – MPTP inhibitor counter-screen activity, dose response | 780 compounds, 49% hits | isolated mitochondria counterscreen, fluorescence read-out | IC50, µM | shares compounds with MPTP inh; in the data active means IC50 below about 80 µM
# A number is an active result; n = inactive; x = no result given; ! = a repeat was not active.
SMILES,ADAM10 inh,MPTP inh,DSG3 Ab inh,rCAG RNA binder,ADAM17 inh,proKLK7 act,MPTP counter,others
COc1ccc(C2=NS(=O)(=O)N(C)C(C(=O)NC3CCCC3)=C2)cc1,n,n,n,n,n,n,x,
Cc1ccc(NS(=O)(=O)c2ccc(-c3cnc(C4CC4)o3)cc2)c(C)c1,n,n,n,n,n,n,x,
Cc1cc(OCC(=O)Nc2ccc(CN3CCCCC3)cc2)ccc1Cl,n,63,x,n,n,n,n,MPTP abs DR=11;MPTP counter DR=26
COCC(C)n1c(C)cc(C(=O)CSc2nc3ccccc3c(=O)[nH]2)c1C (stereo not drawn),n,76.1,n,n,n,n,34.5,
Cc1ccc(-n2[nH]c(C)c(/C=N/Nc3ccc([N+](=O)[O-])cc3[N+](=O)[O-])c2=O)cc1C,n,115,n,n,n,n,61,
CC[n+]1ccc(/C=C/c2ccc(N(C)C)cc2)c2ccccc21,n,119.1,n,n,n,n,68.4,
COc1cc(C(=O)c2cc3c(cc2C)OCO3)cc(OC)c1OC,n,n,x,n,n,n,x,
CCOC(=O)[C@]12CCCC=C1N(CCCOC)C(=O)[C@@H]2CC(=O)NCC12CC3CC(CC(C3)C1)C2,n,x,x,n,n,n,x,
O=C(Nc1c2c(nn1-c1ccccc1)CS(=O)C2)c1ccc2c(c1)OCO2 (stereo not drawn),n,n,x,n,n,n,x,
CC1Cc2cc(S(=O)(=O)NCc3ccccc3)ccc2N1C(=O)C1CCC1 (stereo not drawn),n,72,x,n,n,n,53,
Cc1cc(NS(=O)(=O)c2ccc(NC(=O)Nc3ccccc3)cc2)no1,n,n,n,n,n,n,x,
Clc1ccc(-c2csc(Nc3ccccc3)[n+]2Cc2ccco2)c(Cl)c1,n,n,n,n,n,n,x,
CCOC(=O)N(C)C[C@@H]1OCc2cnnn2CCCC(=O)N([C@H](C)CO)C[C@H]1C,n,n,x,n,n,n,x,
O=C(Nc1ccc(C(F)(F)F)cc1)c1cc(-c2cccnc2)nc2ccc(Br)cc12,n,78.0,n,n,n,n,n,MPTP abs DR=13;MPTP counter DR=7.14
C=CCn1c(SCC(N)=O)nnc1-c1ccc(C)cc1,n,x,x,n,n,n,x,
Cc1ccc(S(=O)(=O)c2nc(-c3cccs3)oc2N2CCC(C(N)=O)CC2)cc1,n,n,n,n,n,n,x,
CNC(=S)Nc1ccc(C23CC4CC(CC(C4)C2)C3)cc1,n,52,n,n,n,n,66,
Oc1ccc(C[C@H]2CNCCN2CCc2cccc3ccccc23)cc1,n,76,n,n,n,n,n,MPTP abs DR=4.8;MPTP counter DR=n
CC(C)C[C@H](NC(=O)c1nc[nH]c1C(=O)N[C@@H](CC(C)C)C(=O)OC(C)(C)C)C(=O)OCc1ccccc1,n,x,x,n,n,n,x,
Cc1cc(Br)c2nc(-c3ccc(Cl)cc3)c(Cc3cccc(Cl)c3)n2c1,n,x,x,n,n,n,x,
CCN(CC)c1ccc(C=NNC(=O)c2cc(-c3ccc(C)c(C)c3)n[nH]2)c(O)c1,n,x,x,n,n,n,x,
C[C@@H]1COc2cccc(N3CCC[C@@H]3CO)c2S(=O)(=O)N1,n,n,x,n,n,n,x,
S=C(NCc1ccc(Cl)cc1)Nc1ccc(Cl)cc1Cl,n,100,n,n,n,n,87,
N=C1S/C(=C\c2ccccc2F)C(=O)N1c1ccc(F)cc1,n,n,n,n,n,n,x,
CCN(CC)S(=O)(=O)c1cccc(NC(=O)CSc2nc3ccccc3[nH]2)c1,n,65.2,n,n,n,n,33.3,
SMILES,ADAM10 inh,MPTP inh,DSG3 Ab inh,rCAG RNA binder,ADAM17 inh,proKLK7 act,MPTP counter,others
O=[N+]([O-])c1ccc2nc(-c3ccc(Cl)cc3)n(OCc3ccccc3)c2c1,n,89,n,n,n,n,94,
CCC(C)(C)n1nnnc1CN(Cc1cc2cc(OC)ccc2[nH]c1=O)C1CCCC1,n,n,n,n,n,n,x,
COc1ccc(C(CNC(=O)CCNS(=O)(=O)c2ccccc2)N2CCOCC2)cc1 (stereo not drawn),n,n,n,n,n,n,x,
CCOC(=O)c1c(N2C(=O)Nc3cc(Cl)c(Cl)cc3N2O)sc2c1CCCCC2,x,91,n,x,x,x,70,
N#CC(=C1C=C(Br)C(=NO)C=C1Cl)c1ccc(Cl)cc1,n,83.2,n,n,n,n,85.3,
O=C1C2C3C=CC(C3)C2C(=O)N1c1ccc(-c2nc(-c3ccccc3)nc3ccccc23)cc1 (stereo not drawn),n,x,x,n,n,n,x,
Cc1cccc2sc(N(CCCN(C)C)C(=O)c3ccc(C(=O)c4ccccc4)cc3)nc12,n,84.3,n,n,n,n,n,MPTP abs DR=11.3;MPTP counter DR=64.3
S=C(NCc1cccs1)Nc1ccc(Br)cc1Cl,n,75,n,n,n,n,79,
C[C@H](NC(=O)[C@@H]1Cc2ccccc2CN1)C(=O)NCC1CCCO1 (stereo partly drawn),n,n,n,n,n,n,x,
CCOC(=O)Cc1c(Cl)c2ccccc2[nH]c1=O,n,n,n,n,n,n,x,
O=C(Nc1ccccc1)Nc1nnc(/C=C/c2ccccc2Cl)s1,n,86.0,n,n,n,n,43.0,
CC(=O)c1sc(NC(=O)C2(F)C(F)(F)C(F)(F)C(F)(F)C(F)(F)C2(F)F)nc1C,n,95,n,n,n,n,91,
CC(C)CC1NC(C(=O)O)Cc2c1[nH]c1ccccc21 (stereo not drawn),n,n,n,n,n,n,x,
Cc1ccc2nc3n(c(=O)c2c1)-c1ccccc1C(=O)NC3CC(C)C (stereo not drawn),n,x,x,n,n,n,x,
COCCn1c(C)cc(C(=O)CSc2nc3ccccc3c(=O)[nH]2)c1C,n,64.4,n,n,n,n,n,MPTP abs DR=n;MPTP counter DR=44.7
CCOC(=O)C1CCN(c2cc3c(cc2NC(=O)c2ccc(OC)c(OC)c2)n(C)c(=O)n3C)CC1,n,n,n,n,n,n,x,
CN(C)CCCN(C(=O)c1cc2cc([N+](=O)[O-])ccc2s1)c1nc2cc3c(cc2s1)OCCO3,n,82.9,n,n,n,n,n,
O=C(NCC1CCN(Cc2ccc(F)cc2)CC1)Nc1cc(F)ccc1F,n,n,n,n,n,n,x,
Cc1cccc(Nc2c3c(nc4ccccc24)CCC3)c1,n,78,n,n,n,n,74,
CC(=O)N(C)c1ccc(NC(=O)Nc2ccc(Cl)cc2)cc1,n,55.9,n,n,n,n,78.2,
Cn1nc(C(=O)Nc2cccc(Cl)c2)cc1C(=O)Nc1cccc(Cl)c1,n,56.6,n,n,n,n,84.4,
COc1ccc(OC)c(N(C(=O)c2ccco2)C(C(=O)NC2CCCC2)c2ccc(N3CCOCC3)cc2)c1 (stereo not drawn),n,n,x,n,n,n,x,

# Bioassay records as filed in PubChem.
